# Calls of active or inactive are those of the source. Unless noted, no stated cut-off is given here; in the data, active means inhibition above about 80%; inactive means the rest.
# How the values were obtained:
# [1] = LFS_MB_P medulloblastoma growth inhibition, cell-based, chromothripsis tumors, cisplatin or BGB combos (AID 1671449); conditions: LFS_MB_P medulloblastoma cells;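 further: cells exposed for 96 hours; 0% = vehicle DMSO and 100% = killing by high DMSO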
# [2] = HDN33 neuroblastoma growth inhibition, cell-based, chromothripsis tumors, cisplatin or BGB combos (AID 1671450); conditions: HDN33 neuroblastoma cells, stronger effect = higher value;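 further: cells exposed to compound for four days; 0% = vehicle DMSO and 100% = cell killing by high DMSO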
# [3] = ICB984 medulloblastoma cell growth inhibition, synergistic combos for chromothripsis tumors, cisplatin or BGB combos (AID 1671451; call rule not given here;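 further: cells exposed for 96 hours before readout; 0% = vehicle DMSO and 100% = killing by high DMSO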); conditions: ICB984 medulloblastoma cells, drug combinations, stronger effect = higher value
# [4] = LFS_MB_1R medulloblastoma cell growth inhibition, synergistic combos for chromothripsis tumors, cisplatin or BGB combos (AID 1671452); conditions: LFS_MB_1R medulloblastoma cells, stronger effect = higher value;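 further: cells exposed for 96 hours before readout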
# [5] = HTB85 osteosarcoma cell growth inhibition, synergistic combos for chromothripsis tumors, BGB or cisplatin IC20 combos (AID 1671453); conditions: HTB85 osteosarcoma cells, drug combinations, stronger effect = higher value;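 further: cells exposed for 96 hours before readout; 0% = vehicle DMSO and 100% = high DMSO killing control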
# [6] = CRL2098 osteosarcoma cell growth inhibition, synergistic combos for chromothripsis tumors, BGB or cisplatin IC20 combos (AID 1671454); conditions: CRL2098 osteosarcoma cells, drug combinations, stronger effect = higher value;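 further: cells exposed for 96 h before readout; 0% = vehicle DMSO and 100% = killing by high DMSO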
# [7] = HD-MB03 medulloblastoma cell growth inhibition, synergistic combos for chromothripsis tumors, BGB or cisplatin IC20 combos (AID 1671455; in the data active means inhibition above about 83%;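 further: 0% = vehicle DMSO and 100% = high DMSO as cytotoxic control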); conditions: HD-MB03 medulloblastoma cells, stronger effect = higher value
# [8] = UWB1.289 ovarian carcinoma cell growth inhibition, synergistic combos for chromothripsis tumors, BGB or cisplatin combos (AID 1671456); conditions: UWB1.289 ovarian carcinoma cells, stronger effect = higher value;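 further: cells exposed to compound for four days; 0% = vehicle DMSO and 100% = killing by high DMSO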
# [9] = LFS_MB_2R medulloblastoma cell growth inhibition, synergistic combos for chromothripsis tumors, cisplatin combos (AID 1671457); conditions: LFS_MB_2R medulloblastoma cells, stronger effect = higher value;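 further: cells exposed to compound for four days before readout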
# [10] = MDA-MB-436 breast carcinoma cell growth inhibition, synergistic combos for chromothripsis tumors, BGB or cisplatin combos (AID 1671458; call rule not given here;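 further: cells exposed for 96 hours; 0% = vehicle DMSO and 100% = killing by high DMSO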); conditions: MDA-MB-436 breast carcinoma growth inhibition, drug combinations, stronger effect = higher value
# [11] = UWB1.289_BRCA1 ovarian cancer growth, cell-based, BGB or cisplatin combinations (AID 1671459); conditions: UWB1.289 BRCA1 ovarian carcinoma, drug combinations, stronger effect = higher value
# [12] = human astrocyte viability loss, single and combined drugs, cytotoxicity control for chromothriptic childhood tumor combination screen, cell-based, BGB or cisplatin IC20 combos (AID 1671460); conditions: Human astrocytes, drug combinations, stronger effect = higher value;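 further: cells exposed to compounds for 96 hours before viability readout; 0% = vehicle and 100% = killing control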
# [13] = growth inhibition of BT084 medulloblastoma cells, cell-based, ICGC_MB145, cisplatin and BGB IC40 combos (AID 1671461); conditions: drug combinations, stronger effect = higher value;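 further: cells exposed to drugs for 96 hours; 0% = vehicle DMSO and 100% = high DMSO full killing control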
# [14] = growth inhibition of RCMB18 medulloblastoma cells, cell-based, cisplatin and BGB IC40 combos (AID 1671462); conditions: stronger effect = higher value;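 further: cells exposed to compound for four days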
# [15] = growth inhibition of CRL1545 osteosarcoma cells, cell-based, cisplatin and BGB IC20 combos (AID 1671464); conditions: stronger effect = higher value;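 further: cells exposed to compound for 96 hours before readout; 0% = vehicle DMSO and 100% = high DMSO killing control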
# [16] = measured here: combination with BGB IC40, at 0.05 µM
# [17] = measured here: with BGB IC20 combination, at 0.5 µM
# [18] = measured here: with cisplatin IC20 combination, at 0.5 µM
# [19] = measured here: combination with cisplatin, at 0.5 µM
# [20] = measured here: combination with cisplatin, at 5 µM
smiles,measurement,setting,value
C=C1C(=O)O[C@@H]2C=C(C)CCC=C(C)CC[C@@H]12,inhibition,"[1]; at 0.5 µM, stronger effect = higher value",-19.3% (inactive)
same,inhibition,"[1]; measured here: combination with BGB IC20, at 0.005 µM",-3.36%
same,inhibition,"[1]; measured here: combination with BGB IC40, at 0.005 µM",-13.6%
same,inhibition,[1]; [16],7.16%
same,inhibition,"[1]; measured here: combination with cisplatin, at 0.5 µM, stronger effect = higher value",-51.8%
same,inhibition,"[1]; measured here: combination with cisplatin, at 5 µM, stronger effect = higher value",114%
same,inhibition,"[2]; BGB combo, at 5 µM",5.76%
same,inhibition,[2]; at 0.5 µM,-17.6% (inactive)
same,inhibition,"[2]; cisplatin combo, at 5 µM",29.9%
same,inhibition,[2]; [17],-23.4%
same,inhibition,[2]; [18],-29.2%
same,inhibition,"[2]; single agent, at 5 µM",38.5%
same,inhibition,"[3]; BGB IC20 combo, at 0.005 µM",4.25%
same,inhibition,"[3]; BGB IC40 combo, at 0.005 µM",-33%
same,inhibition,"[3]; BGB IC40 combo, at 0.05 µM",53.7%
same,inhibition,[3]; at 0.5 µM,-17.1% (inactive)
same,inhibition,"[3]; cisplatin combo, at 0.05 µM",51.9%
same,inhibition,"[3]; cisplatin combo, at 0.5 µM",-18%
same,inhibition,"[3]; cisplatin combo, at 5 µM",-19.3%
same,inhibition,"[3]; measured here: 5 uM single agent, at 5 µM",-11.6%
same,inhibition,[4]; at 0.5 µM,-31.9% (inactive)
same,inhibition,[4]; [16],-18.3%
same,inhibition,[4]; [19],-29.4%
same,inhibition,[4]; [20],98.6%
same,inhibition,[5]; at 0.5 µM,-6.12% (inactive)
same,inhibition,"[5]; measured here: with BGB IC20, at 0.5 µM",-12.5%
same,inhibition,"[5]; measured here: with BGB IC20, at 5 µM",51.6%
same,inhibition,"[5]; measured here: with cisplatin IC20, at 0.5 µM",-4.05%
same,inhibition,"[5]; measured here: with cisplatin IC20, at 5 µM",62.5%
same,inhibition,"[5]; single agent, at 5 µM",66.5%
same,inhibition,[6]; at 0.5 µM,-64.3% (inactive)
same,inhibition,"[6]; measured here: combination with BGB at IC20, at 0.5 µM",-14.4%
same,inhibition,"[6]; measured here: combination with cisplatin at IC20, at 0.5 µM",-90.7%
same,inhibition,[7]; at 0.5 µM,-8.56% (inactive)
same,inhibition,"[7]; measured here: combo with BGB at IC20, at 0.5 µM",5.57%
same,inhibition,"[7]; measured here: combo with cisplatin at IC20, at 0.5 µM",-16.5%
same,inhibition,[8]; at 0.5 µM,-5.91% (inactive)
same,inhibition,"[8]; measured here: inhibition with BGB combination, at 0.05 µM",-14.1%
same,inhibition,"[8]; measured here: inhibition with cisplatin combination, at 0.05 µM",-20.4%
same,inhibition,[9]; at 0.5 µM,-23.7% (inactive)
same,inhibition,[9]; [19],-29.5%
same,inhibition,[9]; [20],43.1%
same,inhibition,[10]; at 0.5 µM,-0.98% (inactive)
same,inhibition,"[10]; measured here: BGB combination, at 0.5 µM",1.65%
same,inhibition,"[10]; measured here: BGB combination, at 5 µM",39.9%
same,inhibition,"[10]; measured here: cisplatin combination, at 0.5 µM",-3.72%
same,inhibition,"[10]; measured here: cisplatin combination, at 5 µM",56.7%
same,inhibition,"[11]; BGB combination, concentration series, at 5 µM",44.1%
same,inhibition,[11]; at 0.5 µM,-3.8% (inactive)
same,inhibition,"[11]; cisplatin combination, concentration series, at 5 µM",48.6%
same,inhibition,[12]; at 0.5 µM,3.62% (inactive)
same,inhibition,"[12]; measured here: combo with BGB IC20, at 0.5 µM",4.43%
same,inhibition,"[12]; measured here: combo with cisplatin IC20, at 0.5 µM",0.413%
same,inhibition,[13]; at 0.5 µM,-5.97% (inactive)
same,inhibition,"[13]; cisplatin combination, at 0.5 µM",-9.26%
same,inhibition,"[13]; cisplatin combination, at 5 µM",48.9%
same,inhibition,"[13]; measured here: BGB IC40 combination 0.05 uM, at 0.05 µM",-2.12%
same,inhibition,"[13]; single agent, at 5 µM",20.7%
same,inhibition,[14]; at 0.5 µM,9.79% (inactive)
same,inhibition,"[14]; cisplatin combo, at 5 µM",75.6%
same,inhibition,"[14]; measured here: BGB IC40 combination, at 0.05 µM",6.86%
same,inhibition,[14]; [19],15.7%
same,inhibition,"[14]; single agent, at 5 µM",33.4%
same,inhibition,[15]; at 0.5 µM,8.87% (inactive)
same,inhibition,[15]; [17],-16.3%
same,inhibition,[15]; [18],21.4%
same,inhibition,"[15]; single agent, at 0.05 µM",18.3%
same,inhibition,"[15]; single agent, at 5 µM",72.3%
